# Data reported in PubChem BioAssay (NCI).
# This is part of a sample that, as a whole, favours compounds with a hit. Of some 79,000 tested, about 15% had one in any assay. A number with no mark means an inactive call. Active and inactive are the calls of the source. No stated cut-off is given here; in the data, active means growth inhibition above about 70%; inactive means the rest.
# How the values were obtained:
# [1] = NCI Yeast Anticancer Drug Screen. Data for the rad50 strain (AID 155);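 further: 0% = growth of vehicle-only cultures of the same strain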; conditions: S. cerevisiae rad50 strain growth inhibition, hits give high values
# Method in brief: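 DNA repair mutant yeast, compound exposure, growth read-out; inhibition is taken relative to vehicle.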
# [2] = NCI Yeast Anticancer Drug Screen. Data for the mec2-1 strain (AID 157); conditions: S. cerevisiae mec2-1 strain, hits give high values
# Method in brief: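 Each compound was tested on mec2-1 yeast, a strain altered in DNA damage repair or cell cycle control. Growth inhibition is reported relative to vehicle.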
# [3] = NCI Yeast Anticancer Drug Screen. Data for the sgs1 mgt1 strain (AID 161);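 further: 0% = growth of cultures given vehicle only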; conditions: S. cerevisiae sgs1 mgt1 strain, hits give high values
# Method in brief: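 Mutant yeast exposed to compound; growth scored against vehicle-only wells.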
# [4] = NCI Yeast Anticancer Drug Screen. Data for the cln2 rad14 strain (AID 165);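 further: 0% = growth equal to vehicle treated cultures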; conditions: S. cerevisiae cln2 rad14 strain, hits give high values
# Method in brief: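 Test compounds were added to cln2 rad14 yeast cultures; inhibition of growth was then determined by comparison with vehicle treatment.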
# [5] = NCI Yeast Anticancer Drug Screen. Data for the bub3 strain (AID 167); conditions: S. cerevisiae bub3 mutant strain, hits give high values
# Method in brief: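 In this screen, a yeast mutant lacking normal mitotic checkpoint function is challenged with compound. Relative growth versus vehicle gives the inhibition value.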
# [6] = NCI Yeast Anticancer Drug Screen. Data for the mlh1 rad18 strain (AID 175); conditions: S. cerevisiae mlh1 rad18 strain growth inhibition, hits give high values
# Method in brief: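 Inhibition values reflect reduced growth of mutant yeast versus vehicle-treated controls following compound exposure; the mutations affect DNA damage repair.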
# [7] = at 5.0 µM (retest, dose inferred, filed as 0.5)
# [8] = at 50.0 µM (retest, dose inferred, filed as 5.0)
SMILES,"growth inhibition [1, 7]","growth inhibition [1, 8]",growth inhibition ([1]; at 50.0 µM),"growth inhibition [2, 7]","growth inhibition [2, 8]",growth inhibition ([2]; at 50.0 µM),"growth inhibition [3, 7]","growth inhibition [3, 8]",growth inhibition ([3]; at 50.0 µM),"growth inhibition [4, 7]","growth inhibition [4, 8]",growth inhibition ([4]; at 50.0 µM),"growth inhibition [5, 7]","growth inhibition [5, 8]",growth inhibition ([5]; at 50.0 µM),"growth inhibition [6, 7]","growth inhibition [6, 8]",growth inhibition ([6]; at 50.0 µM)
COC(=O)[C@H]1[C@@H](C(C)C)O[C@@H](C(C)C)O[C@H]1C(F)(F)F,-1%,2%,86.7% (active),-13%,-25%,92.5% (active),-14%,-10%,86.6% (active),-15%,1%,88.5% (active),-30%,1%,88.7% (active),-15%,-13%,84.4% (active)
O=C1/C(=C/c2ccccc2)CN(C(=O)CCN2CCCC2)C/C1=C\c1ccccc1,5%,83% (active),91.8% (active),10%,86% (active),90.5% (active),99% (active),96% (active),91.3% (active),99% (active),96% (active),89.7% (active),99% (active),96% (active),92.2% (active),2%,89% (active),90.5% (active)
O=[N+]([O-])c1cccc2c(O)cccc12,3%,58%,59%,0%,35%,33.4%,-2%,31%,39.1%,-3%,30%,33.8%,-1%,65%,47.2%,0%,43%,73.5% (active)
CCOc1ccc2c(ccc(/C=C\c3cc(C)c4cccnc4c3O)[n+]2C)c1,91% (active),92% (active),87.3% (active),81% (active),91% (active),89.2% (active),87% (active),93% (active),90% (active),67%,87% (active),86.8% (active),59%,91% (active),82.8% (active),95% (active),93% (active),89% (active)
O[Si](O)(c1ccccc1)c1ccccc1,13%,92% (active),96.2% (active),7%,92% (active),93% (active),10%,92% (active),95.8% (active),0%,88% (active),90.2% (active),-2%,94% (active),95.6% (active),12%,95% (active),95.8% (active)
O=C1/C(=C\c2ccc(Cl)cc2Cl)Sc2scc(-c3ccc(O)c(O)c3)[n+]21,18%,55%,86.2% (active),6%,67%,76.9% (active),15%,71% (active),97.8% (active),1%,71% (active),46.5%,-10%,81% (active),85.7% (active),28%,68%,91.8% (active)
CCc1c(-c2ccccc2)c(CN2CCCCC2)c2ccccn12,6%,3%,-1.4%,13%,13%,-4.85%,0%,37%,88.2% (active),-6%,26%,-20%,-4%,26%,-5.5%,-12%,5%,21.9%
O=C(O)c1nnsc1-c1ccc(-c2snnc2C(=O)O)cc1,2%,14%,22%,-2%,18%,23.1%,-4%,30%,-6.3%,21%,0%,39.3%,25%,6%,35.1%,7%,9%,3.3%
Cc1cc(C)nc(CCSS(=O)(=O)O)c1,-4%,5%,12.7%,-17%,2%,-0.95%,2%,6%,3.35%,-1%,-8%,0.65%,-1%,-6%,40.9%,12%,6%,5.85%
CCCCCOC(=O)CSC#N,93% (active),99% (active),98.7% (active),97% (active),99% (active),99% (active),96% (active),98% (active),98.8% (active),79% (active),99% (active),98.5% (active),96% (active),99% (active),98.7% (active),91% (active),99% (active),98.8% (active)
CCN(CC)CCOc1ccc(C(=C2CCCCC2)c2ccc(OCCN(CC)CC)cc2)cc1,34%,34%,84.8% (active),31%,31%,41%,31%,31%,89.1% (active),31%,31%,77% (active),31%,31%,76.8% (active),28%,28%,78.5% (active)
Nc1ncnc2c1c(-c1ccccc1)cn2-c1ccccc1,38%,78% (active),97.8% (active),31%,58%,97.3% (active),71% (active),93% (active),99% (active),20%,53%,95.2% (active),29%,81% (active),95.8% (active),27%,82% (active),98.5% (active)
ClC(Cl)(Cl)C(c1ccccc1)c1ccccc1,3%,30%,76.8% (active),0%,12%,38.5%,3%,42%,71.1% (active),4%,-3%,-17.2%,-5%,5%,16.4%,16%,15%,73.8% (active)
CC(=O)N(c1ccccc1)C(C)C,6%,14%,-5.75%,6%,0%,-10.2%,1%,1%,-9.75%,-1%,-5%,44.4%,10%,79% (active),-1.65%,14%,10%,9.8%
CC(C)=CC[P+](CCCCCC[P+](CC=C(C)C)(c1ccccc1)c1ccccc1)(c1ccccc1)c1ccccc1,-4%,9%,31.6%,-1%,9%,40.8%,-3%,27%,59.5%,-5%,16%,4.75%,-3%,15%,48.3%,-1%,27%,89.2% (active)
Cc1ccc(NC(=S)SCc2ccc(Cl)cc2)cc1Br,48%,99% (active),90.5% (active),25%,99% (active),93.2% (active),64%,100% (active),91% (active),48%,99% (active),89.9% (active),65%,99% (active),92.3% (active),38%,99% (active),90.8% (active)
O=c1[nH]c(=O)c2n[nH]nc2[nH]1,6%,3%,0.45%,-1%,5%,-4.95%,1%,9%,33.4%,9%,8%,-42.5%,3%,3%,7.7%,3%,6%,24.1%
ClCc1c(-c2ccccc2)oc(-c2ccccc2)c1CCl,0%,49%,32.6%,1%,64%,34%,6%,72% (active),68.8%,1%,38%,21.9%,1%,40%,8.25%,1%,86% (active),73.4% (active)
Cc1ccccc1NC(=S)Nc1ccccc1O,-4%,81% (active),97.2% (active),-2%,87% (active),94.4% (active),0%,82% (active),90.8% (active),-5%,63%,-27.8%,20%,98% (active),98.3% (active),-3%,71% (active),95.1% (active)
